{
  "source": "paper PMC8384837",
  "about": "“Expanding the binding specificity for RNA recognition by a PUF domain”",
  "test_in_all_cases": "yeast three-hybrid, YBZ-1, SC-Leu-His + 0.5 mM 3-AT, 4 days",
  "conditions_in_all_cases": "tags: N-Gal4 AD-HA kept; label: inside an RPR1-promoter hybrid RNA with tandem MS2 sites; ssRNA",
  "key": {"[1]": {"target": "PUM1 PUF domain R8-RFR (Homo sapiens, UniProt Q14671 828-1176, N1122R;Y1123F;Q1126R)", "method_in_brief": "(§1)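 A centromeric plasmid in strain YBZ-1 co-expressed Pumilio-1 PUF domain libraries, randomized at the three base-contacting residues of each repeat, with matching RNA elements; the strain carries a LexA–MS2 coat fusion and a HIS3 reporter. After four days on SC-Leu (input) or SC-Leu-His + 0.5 mM 3-AT (selection), the repeat regions were PCR-amplified and Illumina-sequenced. The interaction score is the log change in variant frequency from input to selection, using log2 and a pseudocount of 1 where absent.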"}, "[2]": {"target": "PUM1 PUF domain R3-VFD (Homo sapiens, UniProt Q14671 828-1176, C935V;R936F;Q939D)", "method_in_brief": "as §1"}, "[3]": {"target": "PUM1 PUF domain R1-RWD (Homo sapiens, UniProt Q14671 828-1176, S863R;R864W;Q867D)", "method_in_brief": "as §1"}, "[4]": {"target": "PUM1 PUF domain R3-CRM (Homo sapiens, UniProt Q14671 828-1176, Q939M)", "method_in_brief": "as §1"}, "[5]": {"target": "PUM1 PUF domain R4-GPH (Homo sapiens, UniProt Q14671 828-1176, N971G;H972P;Q975H)", "method_in_brief": "as §1"}, "[6]": {"target": "T1, PUM1 PUF domain R6-NYV (Homo sapiens, UniProt Q14671 828-1176, Q1047V)", "T1 sequence": "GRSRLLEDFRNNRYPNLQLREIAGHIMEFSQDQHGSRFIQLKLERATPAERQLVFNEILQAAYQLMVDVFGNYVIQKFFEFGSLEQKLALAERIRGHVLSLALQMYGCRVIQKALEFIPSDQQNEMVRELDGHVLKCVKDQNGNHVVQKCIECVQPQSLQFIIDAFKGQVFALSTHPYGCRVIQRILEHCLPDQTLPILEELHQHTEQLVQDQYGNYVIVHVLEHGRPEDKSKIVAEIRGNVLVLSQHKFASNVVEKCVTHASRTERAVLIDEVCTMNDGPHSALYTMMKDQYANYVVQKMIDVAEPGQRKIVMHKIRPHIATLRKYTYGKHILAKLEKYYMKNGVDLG", "method_in_brief": "as §1"}, "[7]": {"target": "PUM1 PUF domain R7-RRL (Homo sapiens, UniProt Q14671 828-1176, S1079R;N1080R;E1083L)", "method_in_brief": "as §1"}, "[8]": {"target": "PUM1 PUF domain R1-KRF (Homo sapiens, UniProt Q14671 828-1176, S863K;Q867F)", "method_in_brief": "as §1"}, "[9]": {"target": "PUM1 PUF domain R3-YRE (Homo sapiens, UniProt Q14671 828-1176, C935Y;Q939E)", "method_in_brief": "as §1"}, "[10]": {"target": "PUM1 PUF domain R3-KPV (Homo sapiens, UniProt Q14671 828-1176, C935K;R936P;Q939V)", "method_in_brief": "as §1"}},
  "data": [
    {"sequence": "GGCUAGAACUAGUGGAUCCCCCGGCGCCCGGCGGCUCGAGCCCGGGUAAGCGUAAAUAGUCUGCAUGCCGCCGGGCGCCAUGCCUGCAGGUCGACUCUAGAAAACAUG", "values": [
      {"measurement": "binding signal", "setting": "[1]", "value": "6.81 log2 enrichment (interaction score)"}
    ]},
    {"sequence": "GGCUAGAACUAGUGGAUCCCCCGGCGCCCGGCGGCUCGAGCCCGGGUAAGUGUAACUAGUCUGCAUGCCGCCGGGCGCCAUGCCUGCAGGUCGACUCUAGAAAACAUG", "values": [
      {"measurement": "binding signal", "setting": "[2]", "value": "2.56 log2 enrichment (interaction score)"}
    ]},
    {"sequence": "GGCUAGAACUAGUGGAUCCCCCGGCGCCCGGCGGCUCGAGCCCGGGUAAGUGUAAAUGGUCUGCAUGCCGCCGGGCGCCAUGCCUGCAGGUCGACUCUAGAAAACAUG", "values": [
      {"measurement": "binding signal", "setting": "[3]", "value": "2.32 log2 enrichment (interaction score)"}
    ]},
    {"sequence": "GGCUAGAACUAGUGGAUCCCCCGGCGCCCGGCGGCUCGAGCCCGGGUAAGUGUAAAUAGUCUGCAUGCCGCCGGGCGCCAUGCCUGCAGGUCGACUCUAGAAAACAUG", "values": [
      {"measurement": "binding signal", "setting": "[1]", "value": "6.72 log2 enrichment (interaction score)"},
      {"measurement": "binding signal", "setting": "[4]", "value": "3.01 log2 enrichment (interaction score)"},
      {"measurement": "binding signal", "setting": "[5]", "value": "4.16 log2 enrichment (interaction score)"},
      {"measurement": "binding signal", "setting": "[2]", "value": "6.45 log2 enrichment (interaction score)"},
      {"measurement": "binding signal", "setting": "[6]", "value": "4.01 log2 enrichment (interaction score)"}
    ]},
    {"sequence": "GGCUAGAACUAGUGGAUCCCCCGGCGCCCGGCGGCUCGAGCCCGGGUAAGUCUAAAUAGUCUGCAUGCCGCCGGGCGCCAUGCCUGCAGGUCGACUCUAGAAAACAUG", "values": [
      {"measurement": "binding signal", "setting": "[7]", "value": "5.23 log2 enrichment (interaction score)"}
    ]},
    {"sequence": "GGCUAGAACUAGUGGAUCCCCCGGCGCCCGGCGGCUCGAGCCCGGGUAAGUGUAAAUCGUCUGCAUGCCGCCGGGCGCCAUGCCUGCAGGUCGACUCUAGAAAACAUG", "values": [
      {"measurement": "binding signal", "setting": "[8]", "value": "3.25 log2 enrichment (interaction score)"}
    ]},
    {"sequence": "GGCUAGAACUAGUGGAUCCCCCGGCGCCCGGCGGCUCGAGCCCGGGUAAGUGUAAGUAGUCUGCAUGCCGCCGGGCGCCAUGCCUGCAGGUCGACUCUAGAAAACAUG", "values": [
      {"measurement": "binding signal", "setting": "[4]", "value": "1.46 log2 enrichment (interaction score)"},
      {"measurement": "binding signal", "setting": "[9]", "value": "3.13 log2 enrichment (interaction score)"}
    ]},
    {"sequence": "GGCUAGAACUAGUGGAUCCCCCGGCGCCCGGCGGCUCGAGCCCGGGUAAGUGUAAUUAGUCUGCAUGCCGCCGGGCGCCAUGCCUGCAGGUCGACUCUAGAAAACAUG", "values": [
      {"measurement": "binding signal", "setting": "[2]", "value": "5.14 log2 enrichment (interaction score)"},
      {"measurement": "binding signal", "setting": "[10]", "value": "3.62 log2 enrichment (interaction score)"}
    ]},
    {"sequence": "GGCUAGAACUAGUGGAUCCCCCGGCGCCCGGCGGCUCGAGCCCGGGUAAGUGUAUAUAGUCUGCAUGCCGCCGGGCGCCAUGCCUGCAGGUCGACUCUAGAAAACAUG", "values": [
      {"measurement": "binding signal", "setting": "[5]", "value": "1.26 log2 enrichment (interaction score)"}
    ]},
    {"sequence": "GGCUAGAACUAGUGGAUCCCCCGGCGCCCGGCGGCUCGAGCCCGGGUAAGUUUAAAUAGUCUGCAUGCCGCCGGGCGCCAUGCCUGCAGGUCGACUCUAGAAAACAUG", "values": [
      {"measurement": "binding signal", "setting": "[7]", "value": "6.01 log2 enrichment (interaction score)"}
    ]}
  ]
}
